Among all 360,000 compounds or so, about 6,200 (1.7%) were called active. Shown is part of a subset that was picked to be rich in actives. Values without a mark were called inactive.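 How the source made its calls: active means inhibition of at least 50% at 20 µM; inactive means the rest.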

The nature of this assay: Peg3 promoter-driven luciferase inhibitors, primary screen, cell-based, HeLa, luciferase luminescence (AID 588405). The conditions noted are these: HeLa PEG-Prom luciferase reporter, overnight, at 20 µM, stronger effect = higher value. For orientation: A reporter such as luciferase makes a cellular process visible.
The term inhibition denotes the drop in the measured response relative to a control, in per cent. Take `CCc1nc2c(OCCOc3ccccc3)cccn2c1N(C=O)Cc1ccc(OC)cc1`: the inhibition was 6.15%.

As for `O=C(N/N=C\c1ccc(Br)cc1)c1ccc(Cn2cccn2)o1`, the inhibition was -62.6%. For the compound `NCCCCC(C(=O)O)N(C(=O)OCc1ccccc1)C(=O)OCc1ccccc1` (stereo not given), the inhibition was 5.74%.

Regarding `Cc1cc(=O)oc2c3c(cc(OCC(=O)NCC(O)c4ccccc4)c12)OC(C)(C)CC3` (stereo not given), the inhibition was 12.4%. On to `COc1ccc(NS(=O)(=O)c2cc3c(cc2C)N(C(C)=O)CCO3)cc1`, for which the inhibition was 9.24%. Then `COc1cc(Cn2c3ccc(NC(=O)CC(C)c4ccccc4)cc3c(=O)n2C)ccc1F` (stereo not given), with 12.9%. With `COc1ccccc1N(CCOc1ccccc1)S(=O)(=O)c1ccccc1`, the inhibition is 18.4%. Then `O=C(N/N=C/c1ccccn1)C12CC3CC(CC(C3)C1)C2`, with -8.28%. The value for `Cc1c(Cl)c([N+](=O)[O-])nn1Cc1ccc(C(=O)N/N=C\c2cc(Cl)ccc2O)o1` was 61.5% (active).

For `CCN(CC)c1ncnc2c1ncn2[C@H]1CN(Cc2cccs2)C[C@@H](CO)O1`, the inhibition is 5.39%.

Turning to `COc1ccc(NC(=O)Cn2c(-c3ccc(OC)cc3)cn(-c3ccc(C)cc3)c2=O)cc1`, the inhibition was -103%.

For `Cc1cc(Cl)ccc1-c1nc(NCCN(C)C)nc2ccsc12`, the inhibition is 5.65%. Take `O=C(C[C@H]1C/C=C\C[C@@H](NC(=O)OCC2c3ccccc3-c3ccccc32)C(=O)O[C@@H](c2ccccc2)CNC1=O)N[C@H](CO)Cc1ccccc1`: the inhibition was 67.1% (active). For the compound `OCCc1ccc(NCCc2ccco2)cc1`, the inhibition was -123%. Then `CNc1cncc(-c2cccc(C(=O)N3CCOCC3)c2)n1`, with 2.98%. For `CC1CC(=O)Nc2ccccc2N1S(=O)(=O)c1cccs1` (stereo not given), the inhibition was 10.5%. Then `CCCC[C@@H]1CN=C(N)N1CCc1cc(C(F)(F)F)cc(C(F)(F)F)c1`, with 64.1% (active). For the compound `Cc1cc2nc(-c3ccc(Cl)cc3)c(Cc3cccc(F)c3)n2c(C)c1Br`, the inhibition is -7.74%. As for `Cc1nc2c(-c3ccccc3)c(C)[nH]n2c(=O)c1Cl`, the inhibition was 13.1%. Then `CCCNC(=O)C1(C)CCCN(Cc2cccc(C(F)(F)F)c2)C1` (stereo not given), with 2.53%; and `CCc1ccc(-c2cc3c(=O)n(CC(=O)NCCCN4CCN(Cc5ccccc5)CC4)nc(C)n3n2)cc1`, with 105% (active); and `COCCNc1nc(NCc2ccc(NC(C)=O)cc2)c2sccc2n1`, with 20.4%. Turning to `O=C(O)c1ccccc1-c1cccc2nncn12`, the inhibition is -2.07%. Then `COc1ccc(C)cc1NC(=O)CCS(=O)(=O)c1cccc2nonc12`, with -14.4%; and `COc1ccc(-c2cc3c(c4c2ccn4C)C2CCC3C2)cn1` (stereo not given), with -6.53%; and `CCC(C)Sc1nc2c(c(=O)[nH]c(=O)n2C)n1CC(O)COc1cccc2ccccc12` (stereo not given), with 12.2%. The value for `CCOc1cc(N2CCOCC2)c(OCC)cc1NC(=O)COc1cccc2cccnc12` was 109% (active). `CCc1nc2ccc(C(=O)NC3CCN(Cc4ccccc4)CC3)cn2c1N(CC)CCOC`: the inhibition was 4.85%.

For `COc1cc(/C=N/NC(=O)c2cc(-c3ccccc3C)nc3ccccc23)cc(OC)c1O`, the inhibition was 10.1%. The value for `CSC1=NCCN1C(=O)c1ccc(S(=O)(=O)N2CCOCC2)cc1` was -13.6%; that for `CC(C)(C)CC(=O)Nc1nc(C(N)Cc2ccc(C(F)(F)F)cc2)cs1` (stereo not given) was 102% (active); that for `OC[C@@H]1CN(C2CCCC2)C[C@H](n2cnc3c(NC4CCC4)ncnc32)O1` was 4.02%. The value for `Cc1cccn2c(=O)c(/C=C(\C#N)S(=O)(=O)c3ccc(Cl)cc3)c(N3CCC(C(N)=O)CC3)nc12` was -3.35%; that for `Cc1nn(Cc2ccccc2Cl)c(C)c1NC(=O)Cn1nc([N+](=O)[O-])c(Cl)c1C` was -1.84%. On to `O=S(=O)(c1ccccc1)N1CCc2ccccc21`, for which the inhibition was 5.92%.

Regarding `CC1(c2ccccc2)CC(C)(C)N(C(=O)c2cc([N+](=O)[O-])cc([N+](=O)[O-])c2)c2ccccc21` (stereo not given), the inhibition was 16.3%.

Regarding `O=C(Nc1ccc2c(c1)OCCO2)C(C1CC1)N1CCC(Cc2ccccc2)CC1` (stereo not given), the inhibition is -10.2%. As to `COC(=O)Cc1cnc(NC(=O)CSc2nc(C(C)C)cc(=O)[nH]2)s1`, the inhibition is 1.1%.

As for `COc1ccccc1N1CCN(/N=C\C(Br)=C\c2ccccc2)CC1`, the inhibition is -183%.

In the case of `COCCCNC(=S)N(CCN(C)C)Cc1cc2cc3c(cc2[nH]c1=O)OCCO3`, the inhibition was 2.51%. Then `C=CCn1c2c(c3ccccc31)CCC2`, with 2.5%. The value for `CCOC(=O)c1[nH]c2ccccc2c1N=C(C)N(CC)CC` was 12.3%; that for `CCOC(=O)c1c(-n2cnnn2)sc(C)c1C` was -0.91%; that for `COc1cccc(/C=C2\SC(=S)N(CCCC(=O)N3CCOCC3)C2=O)c1` was -13.7%. As for `CCCN(c1ccc(C)cc1)c1nc(=O)c2cccnc2s1`, the inhibition is 8.6%. `COc1ccc(-c2nnc(SC(=O)N3c4ccccc4Sc4ccccc43)o2)cc1`: the inhibition is 51.3% (active). On to `COc1ccc2c(c1)c(=Cc1ccc(N(C)C)cc1)c1cc(-c3ccccc3)[n+](C)n12`, for which the inhibition is 104% (active). For `CC(C)C[C@H]1CNC(=S)N1C[C@H]1CCCN1C[C@H](Cc1ccc(O)cc1)N1C[C@H](Cc2ccc(O)cc2)N(CC2CCCCC2)C1=S`, the inhibition was 99.5% (active).

In the case of `CCOC(=O)CNC(=O)/C(=C\c1ccc(F)cc1)NC(=O)c1ccccc1`, the inhibition is 10.4%. Then `COc1ccc(S(=O)(=O)N2CCCCC2)cc1NC(=O)c1cc([N+](=O)[O-])ccc1N1CCOCC1`, with 13.5%; and `COc1cccc(-c2ccc3c(c2)N(Cc2ccccc2OC)C(=O)C(C)S3)c1` (stereo not given), with -0.98%. On to `CC1(C(=O)NS(=O)(=O)C2CC2)CCCN(C(=O)CSc2ccccc2)C1` (stereo not given), for which the inhibition is 8.07%. Turning to `COc1ccc([N+](=O)[O-])cc1NCC(=O)c1ccc(C)cc1`, the inhibition was -17.2%. Then `CCc1ccc2nc(N(CCCN(C)C)C(=O)c3ccc4c(c3)OCCO4)sc2c1`, with 76% (active); and `O=c1c2cc(Br)ccc2nc(-c2cccc(Cl)c2)n1O`, with 31.2%.

Source of the values: PubChem BioAssay AID588405 (Sanford-Burnham Center for Chemical Genomics, 2011).
